# About 2,000 (36%) of roughly 5,500 compounds were called active. Roughly 18% stayed inconclusive and do not appear here. This is one part of the list. A number with no mark means an inactive call. Rule as the data show it: active = normalized growth mostly below about 0.91 (no sharp cut-off); inconclusive = no clear call, values can overlap the other calls; inactive = mostly above about 0.92.
# Assay: chemical genetic growth profiling, strain panel (AID 1159580);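 also: tested at 20 µM; growth read once vehicle control cultures reached saturation at 30 °C; 1 = growth at the plate median or of vehicle wells; lower values mean less growth of the strain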
# Conditions: growth OD
# [1] = S. cerevisiae deletion strains, locus YAL013W, strain DEP1, hits give low values
# [2] = S. cerevisiae deletion strains, locus YBR229C, strain ROT2, hits give low values
# [3] = S. cerevisiae deletion strains, locus YDL101C, strain DUN1, hits give low values
# [4] = S. cerevisiae deletion strains, locus YDL134C, strain PPH21, hits give low values
# [5] = S. cerevisiae deletion strains, locus YDR150W, strain NUM1, hits give low values
# [6] = S. cerevisiae deletion strains, locus YEL061C, strain CIN8, hits give low values
# [7] = S. cerevisiae deletion strains, locus YGR078C, strain PAC10, hits give low values
# [8] = S. cerevisiae deletion strains, locus YHR030C, strain SLT2, hits give low values
# [9] = S. cerevisiae deletion strains, locus YJR043C, strain POL32, hits give low values
# [10] = S. cerevisiae deletion strains, locus YJR075W, strain HOC1, hits give low values
# [11] = S. cerevisiae deletion strains, locus YLR039C, strain RIC1, hits give low values
# [12] = S. cerevisiae deletion strains, locus YLR262C, strain YPT6, hits give low values
# [13] = S. cerevisiae deletion strains, locus YMR263W, strain SAP30, hits give low values
# [14] = S. cerevisiae deletion strains, locus YMR307W, strain GAS1, hits give low values
# [15] = S. cerevisiae deletion strains, locus YNL153C, strain GIM3, hits give low values
# [16] = S. cerevisiae deletion strains, locus YNL322C, strain KRE1, hits give low values
# [17] = S. cerevisiae deletion strains, locus YPL055C, strain LGE1, hits give low values
# [18] = S. cerevisiae deletion strains, locus YPL241C, strain CIN2, hits give low values
compound,measurement,setting,value
COc1cc2cccc(OC)c(=O)c2c(OC)c1OC,normalized growth,[1],1.01
same,normalized growth,"S. cerevisiae deletion strains, locus YBR021W, strain FUR4, hits give low values",0.994
same,normalized growth,[2],1.01
same,normalized growth,"S. cerevisiae deletion strains, locus YCL029C, strain bik1, hits give low values",1.02
same,normalized growth,"S. cerevisiae deletion strains, locus YDL035C, strain GPR1, hits give low values",1.02
same,normalized growth,"S. cerevisiae deletion strains, locus YDL074C, strain BRE1, hits give low values",1
same,normalized growth,[3],1.01
same,normalized growth,[4],1.01
same,normalized growth,"S. cerevisiae deletion strains, locus YDL185W, strain tfp1, hits give low values",1.01
same,normalized growth,"S. cerevisiae deletion strains, locus YDL192W, strain arf1, hits give low values",1.03
same,normalized growth,"S. cerevisiae deletion strains, locus YDR101C, strain arx1, hits give low values",0.991
same,normalized growth,[5],1.02
same,normalized growth,"S. cerevisiae deletion strains, locus YDR162C, strain NBP2, hits give low values",1.02
same,normalized growth,"S. cerevisiae deletion strains, locus YDR318W, strain mcm21, hits give low values",1.03
same,normalized growth,"S. cerevisiae deletion strains, locus YDR388W, hits give low values",1.01
same,normalized growth,"S. cerevisiae deletion strains, locus YDR502C, strain sam2, hits give low values",0.989
same,normalized growth,[6],1.01
same,normalized growth,"S. cerevisiae deletion strains, locus YER110C, hits give low values",1.02
same,normalized growth,"S. cerevisiae deletion strains, locus YER155C, strain BEM2, hits give low values",1
same,normalized growth,"S. cerevisiae deletion strains, locus YER167W, strain BCK2, hits give low values",1.03
same,normalized growth,"S. cerevisiae deletion strains, locus YGL078C, strain dbp3, hits give low values",1
same,normalized growth,"S. cerevisiae deletion strains, locus YGL086W, strain mad1, hits give low values",1.03
same,normalized growth,"S. cerevisiae deletion strains, locus YGL248W, strain PDE1, hits give low values",1.01
same,normalized growth,[7],0.998
same,normalized growth,"S. cerevisiae deletion strains, locus YGR135W, strain pre9, hits give low values",0.982
same,normalized growth,"S. cerevisiae deletion strains, locus YGR229C, strain SMI1, hits give low values",0.994
same,normalized growth,"S. cerevisiae deletion strains, locus YGR252W, strain gcn5, hits give low values",0.988
same,normalized growth,[8],1.01
same,normalized growth,"S. cerevisiae deletion strains, locus YHR079C, strain IRE1 (second series), hits give low values",1
same,normalized growth,"S. cerevisiae deletion strains, locus YHR094C, strain hxt1, hits give low values",1.01
same,normalized growth,"S. cerevisiae deletion strains, locus YHR129C, strain ARP1, hits give low values",1
same,normalized growth,"S. cerevisiae deletion strains, locus YHR200W, strain rpn10, hits give low values",1.01
same,normalized growth,"S. cerevisiae deletion strains, locus YIL066C, strain RNR3, hits give low values",1.02
same,normalized growth,"S. cerevisiae deletion strains, locus YIL073C, strain SPO22, hits give low values",1.06
same,normalized growth,"S. cerevisiae deletion strains, locus YIL125W, strain kgd1, hits give low values",1.02
same,normalized growth,"S. cerevisiae deletion strains, locus YIR030C, strain dcg1, hits give low values",1.01
same,normalized growth,"S. cerevisiae deletion strains, locus YJL095W, strain BCK1, hits give low values",1
same,normalized growth,"S. cerevisiae deletion strains, locus YJL134W, strain LCB3, hits give low values",1.01
same,normalized growth,"S. cerevisiae deletion strains, locus YJL168C, strain set2, hits give low values",1.01
same,normalized growth,"S. cerevisiae deletion strains, locus YJL187C, strain SWE1 (second series), hits give low values",0.996
same,normalized growth,[9],0.999
same,normalized growth,[10],1
same,normalized growth,"S. cerevisiae deletion strains, locus YKL009W, strain mrt4, hits give low values",1.03
same,normalized growth,"S. cerevisiae deletion strains, locus YKL068W, hits give low values",1.01
same,normalized growth,"S. cerevisiae deletion strains, locus YKL085W, strain MDH1 (second series), hits give low values",1.02
same,normalized growth,"S. cerevisiae deletion strains, locus YKL085W, strain MDH1, hits give low values",1.02
same,normalized growth,"S. cerevisiae deletion strains, locus YKL190W, strain CNB1, hits give low values",1.01
same,normalized growth,"S. cerevisiae deletion strains, locus YKR001C, strain vps1, hits give low values",1.01
same,normalized growth,[11],1.09
same,normalized growth,"S. cerevisiae deletion strains, locus YLR058C, strain SHM2, hits give low values",1.01
same,normalized growth,"S. cerevisiae deletion strains, locus YLR102C, strain apc9, hits give low values",1.01
same,normalized growth,[12],1.09
same,normalized growth,"S. cerevisiae deletion strains, locus YLR268W, strain sec22, hits give low values",0.99
same,normalized growth,"S. cerevisiae deletion strains, locus YLR330W, strain CHS5, hits give low values",1.01
same,normalized growth,"S. cerevisiae deletion strains, locus YLR342W, strain FKS1 (second series), hits give low values",1.05
same,normalized growth,"S. cerevisiae deletion strains, locus YLR371W, strain rom2, hits give low values",1.01
same,normalized growth,"S. cerevisiae deletion strains, locus YLR418C, strain cdc73, hits give low values",0.945
same,normalized growth,"S. cerevisiae deletion strains, locus YML016C, strain PPZ1, hits give low values",1.01
same,normalized growth,"S. cerevisiae deletion strains, locus YML032C, strain rad52, hits give low values",1.03
same,normalized growth,"S. cerevisiae deletion strains, locus YML124C, strain tub3, hits give low values",1.01
same,normalized growth,"S. cerevisiae deletion strains, locus YMR078C, strain ctf18, hits give low values",1.02
same,normalized growth,"S. cerevisiae deletion strains, locus YMR223W, strain ubp8, hits give low values",1.01
same,normalized growth,[13],0.996
same,normalized growth,[14],0.966
same,normalized growth,"S. cerevisiae deletion strains, locus YNL067W, strain RPL9B, hits give low values",0.992
same,normalized growth,"S. cerevisiae deletion strains, locus YNL128W, strain TEP1, hits give low values",1
same,normalized growth,[15],0.977
same,normalized growth,"S. cerevisiae deletion strains, locus YNL233W, strain BNI4, hits give low values",0.977
same,normalized growth,"S. cerevisiae deletion strains, locus YNL250W, strain rad50, hits give low values",1.01
same,normalized growth,"S. cerevisiae deletion strains, locus YNL271C, strain bni1, hits give low values",1.01
same,normalized growth,"S. cerevisiae deletion strains, locus YNL298W, strain CLA4, hits give low values",1.02
same,normalized growth,"S. cerevisiae deletion strains, locus YNL307C, strain MCK1, hits give low values",1.03
same,normalized growth,[16],1.02
same,normalized growth,"S. cerevisiae deletion strains, locus YNR052C, strain pop2, hits give low values",1.01
same,normalized growth,"S. cerevisiae deletion strains, locus YOL006C, strain TOP1, hits give low values",1.01
same,normalized growth,"S. cerevisiae deletion strains, locus YOL012C, strain htz1",0.97
same,normalized growth,"S. cerevisiae deletion strains, locus YOL147C, strain pex11, hits give low values",1.01
same,normalized growth,"S. cerevisiae deletion strains, locus YOR061W, strain CKA2, hits give low values",1.02
same,normalized growth,"S. cerevisiae deletion strains, locus YOR069W, strain VPS5, hits give low values",1.01
same,normalized growth,"S. cerevisiae deletion strains, locus YOR136W, strain idh2, hits give low values",1.02
same,normalized growth,"S. cerevisiae deletion strains, locus YOR144C, strain elg1, hits give low values",1.01
same,normalized growth,"S. cerevisiae deletion strains, locus YOR184W, strain ser1, hits give low values",1.04
same,normalized growth,"S. cerevisiae deletion strains, locus YOR316C, strain cot1, hits give low values",1.01
same,normalized growth,[17],0.984
same,normalized growth,[18],1.01
same,normalized growth,"S. cerevisiae deletion strains, locus YPR119W, strain clb2, hits give low values",1.01
same,normalized growth,"S. cerevisiae deletion strains, locus YPR141C, strain kar3, hits give low values",1.03
same,normalized growth,"S. cerevisiae deletion strains, locus YPR163C, strain tif3, hits give low values",1.01
same,normalized growth,"S. cerevisiae deletion strains, locus YPR167C, strain met16, hits give low values",1.01
same,normalized growth,"S. cerevisiae deletion strains, strain wtn01, hits give low values",0.992
same,normalized growth,"S. cerevisiae strains, strain wild type, hits give low values",1.01
COc1cc(C2Nc3cccc4cccc(c34)N2)cc(OC)c1OC,normalized growth,[1],0.962
same,normalized growth,[2],1.01
same,normalized growth,"S. cerevisiae deletion strains, locus YCL061C, strain MRC1, hits give low values",1.02
same,normalized growth,[3],1.05
same,normalized growth,[4],0.985
same,normalized growth,[5],1.04
same,normalized growth,[6],0.925
same,normalized growth,[7],1.02
same,normalized growth,[8],0.729
same,normalized growth,"S. cerevisiae deletion strains, locus YHR087W, strain rtc3, hits give low values",1.01
same,normalized growth,"S. cerevisiae deletion strains, locus YJL187C, strain SWE1, hits give low values",0.992
same,normalized growth,[9],1.01
same,normalized growth,[10],1.07
same,normalized growth,[11],0.751 (active)
same,normalized growth,"S. cerevisiae deletion strains, locus YLR058C, strain SHM2 (second series), hits give low values",1
same,normalized growth,"S. cerevisiae deletion strains, locus YLR085C, strain ARP6, hits give low values",0.881
same,normalized growth,[12],0.808 (active)
same,normalized growth,"S. cerevisiae deletion strains, locus YML094W, strain GIM5, hits give low values",0.883
same,normalized growth,"S. cerevisiae deletion strains, locus YMR219W, strain ESC1, hits give low values",1
same,normalized growth,[13],0.996
same,normalized growth,[14],0.661 (active)
same,normalized growth,[15],1.02
same,normalized growth,"S. cerevisiae deletion strains, locus YNL298W, strain CLA4 (second series), hits give low values",0.877
same,normalized growth,[16],1
same,normalized growth,"S. cerevisiae deletion strains, locus YNR030W, strain Alg12, hits give low values",0.736 (active)
same,normalized growth,[17],0.945
same,normalized growth,[18],0.403 (active)
same,normalized growth,"S. cerevisiae deletion strains, locus YPR135W, strain CTF4, hits give low values",0.952

# From PubChem BioAssay AID1159580 (chemical genetic matrix, 2015)
